Measurements from PubChem BioAssay AID1851 (National Center for Advancing Translational Sciences (NCATS), 2009).
The whole screen tested about 16,000 compounds, of which about 5,800 (36%) were called active. Another 23% or so got no clear call; they are omitted. The list shows a part of the results. Values without a mark were called inactive. The call rests on the fitted dose curve; in most records, active means well fitted curve in the direction sought with a large enough effect; inconclusive means small, poorly fitted or top-dose-only effect, or effect the other way; inactive means no such curve, though single readings can be large or run the other way.

Target: Cytochrome P450 2C19 (Homo sapiens) (UniProt P33261)
Test: Cytochrome panel assay with activity outcomes
Conditions: recombinant CYP, pro-luciferin dealkylation, luminescence, p450-cyp2c19; series mostly up to 57.1 µM; activity, negative = inhibition: at the top concentration
On the % scale 0 is the no-effect control and ±100 the full control effect.

Cytochrome P450 2C19 (Homo sapiens), sequence (P33261 whole entry, looked up): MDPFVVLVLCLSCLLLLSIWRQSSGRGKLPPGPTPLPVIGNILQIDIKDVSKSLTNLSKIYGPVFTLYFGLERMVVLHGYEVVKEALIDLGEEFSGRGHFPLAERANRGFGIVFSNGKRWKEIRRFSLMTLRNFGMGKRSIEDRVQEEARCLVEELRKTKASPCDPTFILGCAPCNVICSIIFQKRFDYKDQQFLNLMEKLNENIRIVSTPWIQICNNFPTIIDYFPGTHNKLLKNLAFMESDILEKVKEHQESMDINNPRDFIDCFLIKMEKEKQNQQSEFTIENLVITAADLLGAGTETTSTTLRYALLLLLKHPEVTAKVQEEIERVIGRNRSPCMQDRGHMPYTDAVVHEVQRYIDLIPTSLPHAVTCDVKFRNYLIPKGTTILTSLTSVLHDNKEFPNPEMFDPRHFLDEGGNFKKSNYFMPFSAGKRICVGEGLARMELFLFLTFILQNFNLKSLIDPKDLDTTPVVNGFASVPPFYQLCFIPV

Compound	activity, negative = inhibition	AC50
CCOC(=O)CCN1C(=O)[C@H]2[C@H]3[C@H](O)[C@H](O)C/C(=N/OC[C@@H](O)COCc4ccco4)[C@H]3CC[C@@H]2C1=O	34% [at 11.4 µM]	–
O=C(CSCc1cccc(Cl)c1)N/N=C/c1ccc(OCC(=O)N2CCCCC2)cc1	–	3160 nM (active)
COc1ccc(CNc2ccnc(-c3ccccc3Cl)n2)c(OC)c1	–	1260 nM (active)
CNc1nc(C)cc(C)c1S(=O)(=O)c1ccc(Cl)cc1	–	708 nM (active)
Cc1noc(C)c1-c1ccc2ncnc(NCc3cccs3)c2c1	–	1260 nM (active)
COc1ccc2c(Cl)c(C(=O)NCCCn3ccnc3)sc2c1Cl	–	794 nM (active)
CCOC(=O)c1cc(-c2ccccc2)sc1NC(=O)C(C)(C)C	0.519%	–
COc1ccc(N(C)C(=O)c2ccc3nc(-c4ccccc4)c(-c4ccccc4)nc3c2)cc1	–	8910 nM (active)
COC(=O)c1nn(-c2ccccc2)c(=O)cc1Oc1ccccc1	–	14100 nM (active)
CC(=O)OC[C@@H]1O[C@H](C/C=N\OC[C@@H](O)COCc2ccco2)C=C[C@@H]1OC(C)=O	14.8% [at 11.4 µM]	–
N=C1SCC(=O)N1c1nc(-c2ccccc2)cs1	-7.37%	–
CC(C)CN1CCCC2(CCN(C(=O)c3cccc(F)c3)CC2)C1	-33.2%	–
CN(C)c1ccc(-c2cncnc2Nc2ccccc2)cc1	–	316 nM (active)
COc1ccc(O[C@H]2C=C[C@@H](c3ccccc3)O[C@@H]2CO/N=C(\C)CCN2CCc3nc(-c4ccccc4)c(-c4ccccc4)cc3C2)cc1	–	251 nM (active)
Nc1[nH]nc2nc3ccccc3nc12	–	631 nM (active)
CNC(=O)c1sc(-c2cccnc2)nc1C	–	inactive
CC(=O)OC[C@@H]1O[C@H](CCO/N=C(\C)CCN2CCCc3nc(C)c(C)cc32)C=C[C@@H]1OC(C)=O	38.8% [at 11.4 µM]	–
O=C(CSc1nc2ccccc2[nH]1)Nc1c(F)cccc1F	–	8910 nM (active)
O=C(NC12CC3CC(CC(C3)C1)C2)N1CCN(c2nc(-c3ccccc3)cs2)CC1	–	2820 nM (active)
COc1ccc(COC(=O)N/N=C2/C[C@@H](O)[C@@H](O)[C@@H]3[C@@H]4C(=O)N(C(C)(C)C)C(=O)[C@H]4CC[C@H]23)cc1	9.85% [at 11.4 µM]	–
CCCCCCCCCCCCCCSCC(=O)O	27.3%	–
C=CCSc1nnc(NC(=O)COc2ccc3ccccc3c2)s1	–	2240 nM (active)
Cc1nc2cccc([N+](=O)[O-])c2n1CCCN(C)C	37.8% [at 11.4 µM]	–

Compound	activity, negative = inhibition	AC50
CNc1nc(C)cc(C)c1S(=O)(=O)c1ccc(C)cc1	–	631 nM (active)
CNS(=O)(=O)c1ccccc1C(=N)c1ccccc1	-10% [at 11.4 µM]	–
CCNC(=O)C/C(C)=N/NC(=O)C12CC3CC(CC(C3)C1)C2	-11.2%	–
COc1cc(C(=O)NC(=S)Nc2cccc(-c3cc4ccccc4oc3=O)c2)cc(OC)c1OC	–	5010 nM (active)
O=C(O)c1cc(N=Cc2ccccc2O)cc(C(=O)O)c1	8.41% [at 11.4 µM]	–
CCNc1ncc2nc(-c3ccc(OC)cc3)c(=O)n(Cc3ccc(F)cc3)c2n1	5.68%	–
C[C@@H]1/C=C\CC(=O)OC[C@H]2O[C@@H](C=C[C@@H]2O)[C@H](C)/C=C\CC(=O)OC1	-20.4% [at 11.4 µM]	–
Cc1c(C)c(C)c(CC2(C)CSC2)c(CC2(C)CSC2)c1C	35.5% [at 11.4 µM]	–
COc1ccc(O[C@H]2C=C[C@@H](c3ccccc3)O[C@@H]2CO/N=C(\C)CCN2CCCCc3nc(C)c(C)cc32)cc1	–	2510 nM (active)
CCOC(=O)C1(N(CC)CC)Sc2cc(C)ccc2NC1=O (stereo unspecified)	–	89.1 nM (active)
COc1ccc(C(=O)Nc2cccc(OC(=O)c3ccc(C)c(C)c3)c2)cc1	–	7940 nM (active)
CN1CCc2cc(Cl)c(O)cc2[C@@H](c2ccccc2)C1	24%	–
CCOC(=O)Oc1c(OC)cc(C(=O)O[C@H]2C[C@H]3CN4CCc5c([nH]c6cc(OC)ccc56)[C@@H]4C[C@H]3[C@@H](C(=O)OC)[C@@H]2OC)cc1OC	18.1% [at 25.6 µM]	–
CCn1c(=O)cc(OCC(=O)Nc2cccnc2)c2ccccc21	-27.8%	–
O=C(NCCCn1ccnc1)Nc1ccc(Cl)cc1	–	56.2 nM (active)
COc1ccc([C@@H]2Sc3ccccc3N(CCN(C)C)C(=O)[C@@H]2OC(C)=O)cc1	11.9%	–
COc1cccc(-c2ccc3ncnc(N(C)Cc4ccco4)c3c2)c1	–	2000 nM (active)
COc1cccc(-c2ccc3ncnc(N(C)C)c3c2)c1	–	3160 nM (active)
COc1ccc(Oc2ncc3nc(-c4cccs4)c(=O)n(Cc4cccc(OC)c4)c3n2)cc1	-27.5%	–
COC(=O)c1nn(-c2ccc(OC)cc2)c(=O)cc1Oc1cccc(Cl)c1	–	14100 nM (active)
COc1ccc(-c2cc(C(F)(F)F)nc(N3CCN(C)CC3)n2)cc1OC	-25.1%	–
CCN(CC)CCOc1ccc(/C(=C(\Cl)c2ccccc2)c2ccccc2)cc1	-31.9% [at 25.6 µM]	–
C[C@H](NC(=O)c1ccc(Cl)c(Cl)c1)c1ccc(-c2ccccc2)cc1	–	1260 nM (active)

Compound	activity, negative = inhibition	AC50
CN(C)c1ncc2nc(-c3cccc(C#N)c3)c(=O)n(CCC#N)c2n1	2.53%	–
O=C(Nc1ccccc1-c1nc2ccccc2[nH]1)c1ccc(S(=O)(=O)N2CCCCC2)cc1	–	2510 nM (active)
O=C(c1ccncc1)N1CCC2(CC1)CN(c1ccccc1)C2	–	316 nM (active)
O=C(O)c1ccc(Oc2nc3ccccc3s2)cc1	–	3980 nM (active)
C[N+](C)(C)CCCCCNCC12CC3CC(CC(C3)C1)C2	-35%	–
c1ccc(CCNCc2ccco2)nc1	-13.9% [at 11.4 µM]	–
CNCC[C@H](Oc1ccccc1C)c1ccccc1	-21.1%	–
Cc1ccc(C)c(NC(=O)C2CC3c4ccccc4C2c2ccccc23)c1 (stereo unspecified)	–	20000 nM (active)
O=C1/C(=C/c2cccnc2)SC(=S)N1Cc1ccco1	–	3160 nM (active)
O=c1c2ccccc2ncn1CCCSc1ccccc1	–	1410 nM (active)
CSc1ccc(NC(=O)NCCN2CCc3ccccc3C2)cc1	–	15800 nM (active)
O=C(NCCCN1CCc2ccccc2C1)Nc1ccc(Cl)cc1	–	15800 nM (active)
Cc1ccc(N=Nc2ccc(N)cc2C)c(S(N)(=O)=O)c1	1.27% [at 11.4 µM]	–
COC(=O)[C@@]1(Cc2ccc(OC)cc2)[C@H]2c3cc(C(=O)N4CCCC4)n(Cc4ccc(Cl)c(C(F)(F)F)c4)c3C[C@H]2CN1C(=O)c1ccccc1	-43.7%	–
O=C(C[n+]1cccc(NC(=O)c2ccccc2)c1)c1ccc(NC(=O)c2ccccc2)cc1	–	39800 nM (active)
COC(=O)[C@@]1(Cc2ccc(OC)cc2)[C@@H]2C(=CC(=O)[C@H]2CC(=O)C(=O)N(C)C)CN1C(=O)c1ccccc1	-31.9%	–
Cc1ccc(Nc2nc(-c3sc(NC(=O)c4cccc(Cl)c4)nc3C)cs2)cc1	–	1410 nM (active)
COc1cccc(Cn2c(NCc3cccnc3)nc3c2c(=O)n(C)c(=O)n3C)c1	–	17800 nM (active)
O=c1oc2cc(Oc3c([N+](=O)[O-])cc(C(F)(F)F)cc3[N+](=O)[O-])ccc2c2c1CCCC2	–	2820 nM (active)
COc1ccc2c(=O)cc(-c3ccncc3)oc2c1OC	–	1580 nM (active)
CC(=O)c1sc(N)c(C(=O)OC(C)C)c1C	–	1580 nM (active)
NCCC(=O)O	20.3%	–
CCNc1ncc2nc(-c3ccccc3)c(=O)n(CCC#N)c2n1	-3.99%	–

Compound	activity, negative = inhibition	AC50
Cc1nc(NC(=O)c2ccccc2)sc1-c1csc(Nc2ccc(Cl)cc2Cl)n1	–	355 nM (active)
CS(=O)(=O)N1CCC2(CCN(Cc3nccs3)CC2)CC1	-15.5%	–
O=C1c2ccccc2C(=O)N1CCCSc1ccccc1	–	631 nM (active)
Cc1ccc(Nc2nc(-c3sc(NC(=O)c4ccc([N+](=O)[O-])cc4)nc3C)cs2)cc1	–	1260 nM (active)
COC(=O)c1cc(OC)c(OC)cc1NC(=S)N1CCN(C)CC1	-13.3%	–
CCOc1ccc(C(=O)Nc2cccc(-c3cc4ccccc4oc3=O)c2)cc1[N+](=O)[O-]	–	1780 nM (active)
C[C@@H](C(=O)O)[C@H]1C[C@]1(C)[C@H](NC(=O)OCc1ccccc1)c1ccccc1	–	7940 nM (active)
CC(C)[C@@H](OCc1ccccc1)[C@H](C)/C=N\OC[C@@H](O)[C@@H]1O[C@@H]2OC(C)(C)O[C@@H]2[C@H]1O	-18.3% [at 11.4 µM]	–
COc1ccccc1CNc1ccnc(-c2ccccc2Cl)n1	–	1580 nM (active)
CC(O)(P(=O)(O)O)P(=O)(O)O	-13.4% [at 25.6 µM]	–
CCC(CC)C(=O)Nc1cccc(/C(C)=N\NC(=O)c2ccc(C)s2)c1	1.98%	–
CCOC(=O)CC1NC(=O)c2ccccc21 (stereo unspecified)	-29.3%	–
COC(=O)[C@H](CCSC)NC(=O)C/C=C\[C@@H](C)[C@@H](CO)OC	-1.07% [at 11.4 µM]	–
COc1ccc(Oc2nc(C)cc(C)c2S(=O)(=O)c2ccc(C)cc2)cc1	–	14100 nM (active)
COC(=O)[C@@]1(Cc2ccccc2)[C@H]2c3cc(C(=O)N4CCCC4)n(CC4CC4)c3C[C@H]2CN1C(=O)c1ccccc1	–	3160 nM (active)
CC1(C)CC(=O)C2=C(C1)Nc1cc3c(cc1C2c1ccc(F)cc1)OCO3 (stereo unspecified)	–	4470 nM (active)
CCOC(=O)C(C)(C)[C@H](O)C(C)C	3.67% [at 11.4 µM]	–
CN(Cc1ccco1)c1ncnc2ccc(-c3ccc4c(c3)OCO4)cc12	–	631 nM (active)
O=c1c(-c2cc(F)cc(F)c2)nc2cnc(N3CCOCC3)nc2n1-c1ccccc1	-8.88%	–
COc1ccc(CSC2=C(C#N)C(=O)NC3(CCCCC3)S2)cc1	-6.47% [at 11.4 µM]	–
CCN(CC)CCC[C@H](C)Nc1c2ccc(Cl)cc2nc2ccc(OC)cc12	18.9%	–
O=C(c1cccc(F)c1)N1CCC2(CC1)CN(c1ccncc1)C2	–	3160 nM (active)
